Compound activity deposited in PubChem BioAssay by National Center for Advancing Translational Sciences (NCATS).
FEN1 inh-1: human FEN1 inhibition; P39748; Recombinant FEN1 flap cleavage, fluorescence, 15 min; Potency, µM (series often up to 114 µM), inactives show at the top dose activity change, negative = inhibition, usual class: inhibitors; 0.35% of 390,000 active; also: potency is read from the fitted curve at half-maximal effect; % is scaled to controls: 0 for no effect and ±100 for the full control effect; nearly all actives have a fitted effect of over 65% in size
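Reaction started by adding substrate (50 nM final) to 10 nM enzyme after 15 min room-temperature compound preincubation. Reads at 0 and 15 min, with data normalized and fitted to a four-parameter Hill equation.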
Tb PGK inh: blocks T. brucei phosphoglycerate kinase; P07378; PGK/GAPDH coupled, Kinase-Glo luminescence, 60 min; Potency, µM (series often up to 57.5 µM), inactives show at the top dose activity change, negative = inhibition, most hits filed as inhibitors; 0.043% of 380,000 active; AID 602233; also: potency is read from the fitted curve at half-maximal effect; % is scaled to controls: 0 for no effect and ±100 for the full control effect; nearly all actives have a fitted effect of over 60% in size
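Recombinant glycosomal PGK reaction used 1,3-bisphosphoglycerate generated in-well by GAPDH (100nM final) in 100mM TEA pH 7.6, 5mM MgCl2, 0.01% Tween-20. After 60 minutes at room temperature, ATP was read by Kinase-Glo Plus luminescence end-point.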
POLB inh: DNA polymerase beta (human) inhibition. Potency, µM (top dose mostly 114 µM), for the others: at the highest dose activity change, negative = inhibition, actives largely listed as inhibitors. 1.3% of 340,000 active. AID 485314. Pol beta primer extension/strand displacement, fluorescence kinetic. P06746; also: potency is read from the fitted curve at half-maximal effect; % is scaled to controls: 0 for no effect and ±100 for the full control effect
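Values derive from four-parameter Hill fits of normalized kinetic data: reads at 0 and 10 min following addition of 50 nM substrate to 10 nM Pol beta preincubated 15 min with compound.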
Pol eta inh-1: DNA polymerase eta (human) inhibition; Potency, µM (highest dose often 114 µM), without a hit: at the top dose activity change, negative = inhibition, most hits filed as inhibitors; recombinant Pol eta, fluorescent DNA replication assay; 1.2% of 390,000 active; also: potency is read from the fitted curve at half-maximal effect; % is scaled to controls: 0 for no effect and ±100 for the full control effect
Target sequence (Q9Y253 whole entry, looked up): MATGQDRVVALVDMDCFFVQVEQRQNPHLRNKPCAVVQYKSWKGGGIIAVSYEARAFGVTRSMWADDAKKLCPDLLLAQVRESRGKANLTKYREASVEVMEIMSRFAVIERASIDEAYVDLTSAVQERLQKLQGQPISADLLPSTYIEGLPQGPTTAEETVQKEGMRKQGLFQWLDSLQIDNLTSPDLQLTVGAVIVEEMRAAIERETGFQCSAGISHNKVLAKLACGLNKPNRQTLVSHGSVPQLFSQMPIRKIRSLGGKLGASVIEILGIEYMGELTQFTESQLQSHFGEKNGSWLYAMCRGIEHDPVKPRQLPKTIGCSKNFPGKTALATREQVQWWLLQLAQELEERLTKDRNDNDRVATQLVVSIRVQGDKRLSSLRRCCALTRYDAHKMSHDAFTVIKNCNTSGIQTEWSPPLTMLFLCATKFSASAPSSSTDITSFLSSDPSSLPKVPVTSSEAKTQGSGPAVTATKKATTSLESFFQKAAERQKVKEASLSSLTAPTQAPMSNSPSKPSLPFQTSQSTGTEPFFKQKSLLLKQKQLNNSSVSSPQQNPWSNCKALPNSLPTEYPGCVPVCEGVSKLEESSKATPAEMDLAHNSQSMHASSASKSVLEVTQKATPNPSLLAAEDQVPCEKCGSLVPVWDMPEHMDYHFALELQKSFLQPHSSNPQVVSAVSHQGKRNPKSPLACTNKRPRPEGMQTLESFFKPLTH
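Fluorescent replication assay: 50 nM final substrate added after a 15 min room-temperature compound preincubation with 10 nM enzyme. Signal taken at 0 min and again at 10 min.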
POLI inh: blocks human DNA polymerase iota activity | Q9UNA4 | Pol iota fluorescent replication assay, 10 min | Potency, µM (doses to about 115 µM), without a hit: top-dose activity, negative = inhibition, actives largely listed as inhibitors | 1% of 390,000 active | AID 588590; also: potency is read from the fitted curve at half-maximal effect
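Fluorescent replication assay read twice, at 0 min and 10 min after adding 50 nM (final) substrate. Enzyme (10 nM) and compounds were first incubated 15 min at room temperature; enzyme-free buffer wells were negative controls.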
Pol kappa inh-1: DNA polymerase kappa (human) inhibition. Q9UBT6. 0.53% of 400,000 active. purified Pol kappa, fluorescent DNA synthesis assay, 10 min. Potency, µM (doses to about 107 µM), for inactives: at the highest dose activity, negative = inhibition, usual class: inhibitors; also: potency is read from the fitted curve at half-maximal effect; % is scaled to controls: 0 for no effect and ±100 for the full control effect
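10 nM Pol kappa preincubated 15 min at room temperature with compounds, then reaction started with substrate at 50 nM final. Fluorescence read kinetically at 0 and 10 min; buffer-only wells served as negative control.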
BAZ2B inh: confirmation of human BAZ2B bromodomain inhibitors; shares compounds with Pol kappa inh-1; AlphaScreen BAZ2B / biotin-H3K14Ac peptide displacement; Potency, µM, actives largely listed as inhibitors; 100% of 25 active; AID 588809; calls by dose curve
AlphaScreen ctr: interferes with AlphaScreen signal in BAZ2B counterscreen | shares compounds with Pol kappa inh-1 | AlphaScreen biotin-His6 peptide bead counterscreen, signal decrease | Potency, µM (series often up to 57.1 µM), for the others: at the highest dose activity change, negative = inhibition, actives largely listed as inhibitors | 25 tested, under 10 active;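 active = clear concentration-dependent signal drop in the bead assay lacking the target, so a primary-screen artifact; inconclusive = weak, partial or single-dose response; inactive = no response, so a real primary hit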
TbPGK inh: blocks T. brucei phosphoglycerate kinase. TbPGK coupled GAPDH assay, Kinase-Glo luminescence. 79% of 500 active. Potency, µM (top dose mostly 57.5 µM), without a hit: at the top dose activity change, negative = inhibition, hits mostly inhibitors. shares compounds with Pol kappa inh-1; also: potency is read from the fitted curve at half-maximal effect; % is scaled to controls: 0 for no effect and ±100 for the full control effect; nearly all actives have a fitted effect of over 65% in size
Pol iota confirm: Inhibitors of human DNA polymerase iota, confirmation; shares compounds with Pol kappa inh-1; Pol iota primer extension, TAMRA/BHQ fluorescence; Potency, µM, most hits filed as inhibitors; 77% of 1,500 active; AID 720496; also: potency is read from the fitted curve at half-maximal effect
GALK inh confirm: confirmation of human galactokinase (GALK) inhibitors; shares compounds with Pol eta inh-1; purified GALK, Kinase-Glo ATP depletion luminescence; Potency, µM (series often up to 115 µM), inactives show at the highest dose activity, negative = inhibition, actives largely listed as inhibitors; 70% of 150 active; AID 2015
GALK redox cs: redox cycling activity in phenol red-HRP assay. shares compounds with Pol eta inh-1. Phenol red-HRP H2O2 redox cycling, absorbance 600 nm. Potency, µM (top dose mostly 115 µM), for inactives: at the highest dose activity change, negative = H2O2 signal, hits mostly inhibitors. 40% of 150 active
HEK293 viability: HEK-293 cytotoxicity, GALK inhibitor secondary | shares compounds with Pol eta inh-1 | HEK-293 viability, ATP luminescence (CellTiter-Glo), 24/48 h | Potency, µM (series often up to 46.1 µM), inactives show top-dose activity change, negative = cytotoxicity, actives largely listed as inhibitors | 10% of 170 active | AID 2547; also: potency is read from the fitted curve at half-maximal effect; % is scaled to controls: 0 for no effect and ±100 for the full control effect
Pol kappa inh-2: Pol kappa (human) inhibition, cherry-pick confirmation; 76% of 920 active; Potency, µM, usual class: inhibitors; shares compounds with Pol eta inh-1; AID 720501; purified Pol-kappa, fluorescent strand-displacement substrate; also: potency is read from the fitted curve at half-maximal effect
Pol eta inh-2: Pol eta (human) inhibition, cherry-pick confirmation | shares compounds with Pol eta inh-1 | Pol eta primer extension, TAMRA/BHQ fluorescence, 10 min | Potency, µM, most hits filed as inhibitors | 64% of 2,600 active | AID 720502; also: potency is read from the fitted curve at half-maximal effect
FEN1 inh-2: confirmation of human FEN1 inhibitors. FEN1 flap cleavage, TAMRA/BHQ2 fluorogenic DNA substrate. shares compounds with FEN1 inh-1. 79% of 880 active. Potency, µM, most hits filed as inhibitors; also: potency is read from the fitted curve at half-maximal effect; nearly all actives have a fitted effect of over 60% in size
An asterisk follows results filed as active; ? = inconclusive; . = no result given; [ ] = dose if it differs, or a comment. In the library only some 2.4% were active in any assay of this set; here they are far more common. Unless noted, calls follow the shape of the dose curve; as a rule, active = well fitted curve in the direction sought with a large enough effect; inconclusive = small, poorly fitted or top-dose-only effect, or another doubt; inactive = no such curve, though single readings can be large; an effect the other way counts as inactive or inconclusive.

SMILES | FEN1 inh-1 | Tb PGK inh | POLB inh | Pol eta inh-1 | POLI inh | Pol kappa inh-1 | Pol eta inh-2 | others
CC(C)(C)NCC(O)c1cc(Cl)c(N)c(C(F)(F)F)c1 (stereo not given) | . | . | . | . | . | 6%[19.4 µM] | .
O=C1CC=C2C3CC4N(CCC45c4ccccc4N1C25)CC3=CCO (stereo not given) | 7% | -2% | . | -14% | 13% | -4% | .
O=C1NC(=O)N(c2ccc(Cl)cc2)C(=O)/C1=C\c1ccc(Sc2nc3ccccc3[nH]2)o1 | 79µM* | -21% | 22µM* | 18µM* | ? | 20µM* | 27* | Pol iota confirm=38*;Pol kappa inh-2=15*
Cc1ccccc1N1C(=O)NC(=O)/C(=C\c2cnn(-c3ccccc3)c2)C1=O | -13% | -24% | 16µM* | 22µM* | -6% | -5% | ?
Oc1c(Br)cc(Br)cc1Br | -5% | -11% | . | -9% | 1% | -7% | .
C=C(C)C(=O)Nc1cccc(C2=NOC3(C2)C[C@H](C(N)=O)N(C(=O)COc2ccc(Cl)cc2)C3)c1 (stereo not given in full) | -20% | ? | 4.5µM* | 7.9µM* | 45µM* | 18µM* | 8.5* | BAZ2B inh=5.6*;AlphaScreen ctr=-18%;Pol iota confirm=17*
Cc1cc(/C=C2\C(=O)NC(=O)N(c3cccc(F)c3)C2=O)c(C)n1-c1ccc(C(=O)O)c(Cl)c1 | -13% | ? | 25µM* | 14µM* | ? | ? | 34*
C=CCN1CCc2cccc3c2C1Cc1ccc(O)c(O)c1-3 (stereo not given) | . | . | 8%[57.1 µM] | -5%[57.1 µM] | -12%[58.9 µM] | 4%[19.4 µM] | .
C=CCn1c(CSc2ccccc2[N+](=O)[O-])n[nH]c1=S | ? | -21% | 10µM* | 13µM* | 8.9µM* | 50µM* | 24* | Pol iota confirm=53*;FEN1 inh-2=76*
COc1ccc2[nH]cc(CCN)c2c1 | -15% | -3% | 6%[57.1 µM] | -4%[57.1 µM] | 7%[58.9 µM] | -7%[60.1 µM] | .
O=C(CSc1nc(-c2ccc(F)cc2)nc2c1Cc1ccccc1O2)Nc1cccc(C(=O)O)c1 | ? | ? | 2.8µM* | 10µM* | 5.6µM* | 8.9µM* | 76* | BAZ2B inh=28*;AlphaScreen ctr=-25%;TbPGK inh=1.6µM*;Pol iota confirm=3.4*;FEN1 inh-2=27*
O=C(CSc1nnc(NC(=O)c2ccccc2[N+](=O)[O-])s1)NCc1ccco1 | 11% | -3% | -10% | ? | ? | -25% | .
O=C(Cn1cnc2ccccc2c1=O)NCc1cccs1 | -1% | -5% | 0% | -13% | 79% | -14% | .
CNc1ccc2nc3ccccc3[n+](C)c2c1 | ? | -1% | 28µM* | 50µM* | 35µM* | 20µM* | 67* | Pol iota confirm=75*;Pol kappa inh-2=19*;FEN1 inh-2=38*
CN(C(=O)Cc1ccc(Cl)c(Cl)c1)C(CN1CCCC1)c1cccc(N=C=S)c1 (stereo not given) | . | . | . | . | . | 5%[19.4 µM] | .
CCOC(=O)C1=C(C)N=c2s/c(=C\c3ccc(OCC(=O)O)cc3)c(=O)n2C1c1ccc(Cl)cc1 (stereo not given) | ? | ? | 22µM* | ? | ? | 50µM* | . | BAZ2B inh=14*;AlphaScreen ctr=-19%;TbPGK inh=4.6µM*;Pol iota confirm=21*;FEN1 inh-2=76*
CCn1nc(-c2ccccc2)nc2c(=O)n(C)c(=O)nc1-2 | -12% | ? | ? | 0.79µM* | -103% | -8% | . | GALK inh confirm=0.6µM*;GALK redox cs=0.67µM*;HEK293 viability=?
COc1cc2c(ccc3c4cc(OC)c(OC)cc4c[n+](C)c23)cc1O | 3.5µM* | 1% | . | ? | ? | 32µM* | . | Pol iota confirm=19*;FEN1 inh-2=2.7*
Cc1cc(/C=C2\C(=O)NC(=O)N(Cc3ccccc3)C2=O)c(C)n1-c1ccc(Cl)c(C(=O)O)c1 | 79µM* | 13µM* | 3.5µM* | 1.8µM* | 8.9µM* | 18µM* | 21* | TbPGK inh=6.5µM*;Pol iota confirm=24*;Pol kappa inh-2=24*;FEN1 inh-2=?
CC[C@H](CO)NC(=O)[C@H]1C=C2c3cccc4[nH]cc(c34)C[C@@H]2N(C)C1 | . | . | . | . | . | -5%[12 µM] | .
CNc1ccc2oc(C[C@@H]3OC4(CC[C@@H]3C)O[C@H]([C@@H](C)C(=O)c3ccc[nH]3)[C@H](C)C[C@H]4C)nc2c1C(=O)O (stereo not given in full) | . | . | . | . | . | -3%[19.4 µM] | .
Cc1nc2c(=O)n(C)c(=O)nc-2n(C)n1 | 15% | ? | ? | 0.79µM* | -102% | -13% | 4.3* | TbPGK inh=1.5µM*;Pol iota confirm=1.5*;GALK inh confirm=1.9µM*;GALK redox cs=0.94µM*;HEK293 viability=10µM*
